# Compounds with a hit are over-represented: about 2.5% of the library has one in this group of screens.
# Pol kappa inh: inhibitors of human DNA polymerase kappa; Q9UBT6; purified Pol kappa, fluorescent DNA synthesis assay, 10 min; Potency, µM (doses to about 107 µM), hits mostly inhibitors; hit rate 0.53% among 400,000
#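 10 nM Pol kappa preincubated 15 min at room temperature with compounds, then reaction started with substrate at 50 nM final. Fluorescence read kinetically at 0 and 10 min; buffer-only wells served as negative control.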
# POLI inh: inhibitors of human DNA polymerase iota; Pol iota fluorescent replication assay, 10 min; Potency, µM (doses to about 115 µM), hits mostly inhibitors; hit rate 1% among 390,000; AID 588590
#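 Pol iota at 10 nM preincubated 15 min with compounds at room temperature; reaction started with fluorescent substrate, 50 nM final. Fluorescence read kinetically at 0 and 10 min; buffer-only wells as negative control.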
# APEX1 inh: APE1 (human) endonuclease inhibition. P27695. hit rate 0.35% among 350,000. recombinant APE1, TAMRA/BHQ-2 abasic DNA cleavage fluorescence. AID 2517. Potency, µM (doses to about 65.8 µM), most hits filed as inhibitors; note: nearly all actives have a fitted effect of over 55% in size
#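 Measures dequenching upon AP-site incision of a 5'-TAMRA/3'-BHQ-2 THF-containing duplex, 50 nM; human APE1 0.75 nM after 15 min room-temperature exposure to compound; kinetic three-point read at one-minute spacing.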
# L3MBTL1 block: L3MBTL1 (human) inhibition; Potency, µM (doses to about 57.1 µM), actives largely listed as inhibitors; hit rate 0.66% among 230,000; AlphaScreen L3MBTL1–H3K9me1 peptide binding; note: nearly all actives have a fitted effect of over 60% in size
#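 AlphaScreen proximity signal between nickel-chelate acceptor and streptavidin donor beads (final 10 ug/mL) reports binding of 50 nM L3MBTL1 to 75 nM biotin-H3 K9me1 peptide; complex incubated with compounds 30 min at room temperature; cefsulodin titration as control.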
# Pol beta inh: inhibitors of human DNA polymerase beta. Pol beta primer extension/strand displacement, fluorescence kinetic. Potency, µM (titrated, usually from 114 µM), actives largely listed as inhibitors. hit rate 1.3% among 340,000
#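 Pol beta (10 nM) and compounds were preincubated 15 min at room temperature, then 50 nM substrate (final) started primer extension/strand displacement. Reads were taken at 0 and 10 min; concentration-response data were fitted to a four-parameter Hill equation.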
# Pol eta inh: DNA polymerase eta (human) inhibition; Q9Y253; recombinant Pol eta, fluorescent DNA replication assay; Potency, µM (top dose mostly 114 µM), actives largely listed as inhibitors; hit rate 1.2% among 390,000; AID 588591
#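 Fluorescent replication assay: 50 nM final substrate added after a 15 min room-temperature compound preincubation with 10 nM enzyme. Signal taken at 0 min and again at 10 min.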
# Hits are given with their value; 0 = inactive; ? = inconclusive; - = not tested or not shown; [ ] = another dose, or the depositor's remark. Calls come from the whole dose curve; as a rule, active = well fitted curve in the direction sought with a large enough effect; inconclusive = small, poorly fitted or top-dose-only effect, or another doubt; inactive = no such curve, though single readings can be large; an effect the other way counts as inactive or inconclusive.
SMILES,Pol kappa inh,POLI inh,APEX1 inh,L3MBTL1 block,Pol beta inh,Pol eta inh
Cc1nc2ccc([N+](=O)[O-])cc2c(=O)n1Cc1cccc(Br)c1,0,0,0,0,79µM,0
CN1CCN(C(=O)c2cnn(-c3ccccc3)c2NC(=O)c2ccccc2Cl)CC1,0,0,0,-,0,0
Cc1ccc(-c2nc3ncccc3o2)cc1NC(=O)c1ccccc1,0,0,0,0,0,56µM
C=CCN1C[C@H](C(=O)N(CCCN(C)C)C(=O)NCC)C[C@@H]2c3cccc4[nH]cc(c34)C[C@H]21,-,-,0,-,-,-
CC(C)(C)n1ncc2c(=O)n(Cc3ccc(F)cc3Cl)cnc21,0,0,0,-,-,-
COC(=O)c1sc(N)c(C(=O)OC)c1COC(=O)C1CC(=O)N(Cc2ccco2)C1 (configuration not stated),0,?,0,?,11µM,79µM
c1ccc(-c2nc3nonc3c3nc4ccccc4n23)cc1,0,0,0,0,45µM,0
COc1ccc(-n2c(NC(=O)c3ccc(Br)o3)c(C#N)c3nc4ccccc4nc32)cc1,-,-,0,0,31.6µM,-
CNc1ncnc2ccc(-c3ccccc3OC)cc12,0,-,0,-,-,-
O=c1[nH]c(CN2CCc3ccccc32)nc2scc(-c3cccs3)c12,0,0,?,0,39.8µM,0
CCN1C(=O)S/C(=C/c2c(OCc3ccc(C(=O)O)cc3)ccc3ccccc23)C1=O,0,0,0,0,50.1µM,0
CCOC(=O)COc1cc(N2C(=O)CSCC2=O)c(Cl)cc1Cl,0,0,0,0,0,0
N#Cc1ccc2c(c1)C[C@]1(c3ccsc3)Oc3c(c(=O)oc4ccc(F)cc34)C2O1,-,-,0[12.4 µM],-,11µM,-
Cc1ccc(/C=C2/C(=O)C3(C)CCC2C3(C)C)cc1 (configuration not stated),0[19.4 µM],-,-,-,-,-
Cc1cc(Cl)ccc1OC(C)C(=O)Nc1ccc(C(=O)Nc2ccccc2C(=O)O)cc1 (configuration not stated),0,?,0,-,79µM,0
Cc1ccc(Cl)cc1NC(=O)COC(=O)c1ccccc1O,0,0,0,0,0,0
COc1ccc(-c2ccc(Nc3ccc(C(=O)N4CCOCC4)cc3)nn2)cc1OC,0,?,0,0,28µM,0
NC(=O)c1ccsc1NC(=O)COC(=O)c1ccc(Cl)c(N)c1,0,?,0,0,-,22.4µM
CCc1cccc2c1NC(=O)[C@]21[C@@H]2C(=O)N(Cc3ccccc3)C(=O)[C@@H]2[C@@H]2CCCN21,0,?,0,0,?,22µM
CCc1nnc(N/N=C/c2ccc(N3CCC(C)CC3)c([N+](=O)[O-])c2)n1N,0,8.9µM,0,0,0,0
CCC1CCCCN1S(=O)(=O)c1ccc2[nH]c(=O)ccc2c1 (configuration not stated),0,?,?,0,35µM,50µM
CC1(C)C(=O)Nc2ccccc2N1C(=O)COC(=O)c1cc(S(=O)(=O)N2CCOCC2)ccc1F,?,39.8µM,?,0,39.8µM,?
CCOc1ccc(CNC(=O)c2ccc3c(c2)c(C)c(C)n3Cc2ccc(Cl)cc2)cc1,0,0,-,-,0,0
O=C(CSC1=NC(=O)C(c2ccccc2)C(=O)N1)Nc1ccccc1[N+](=O)[O-] (configuration not stated),?,?,0,0,?,50.1µM
Brc1ccc2c(ccc[n+]2CCc2ccccc2)c1,0,0,-,-,-,-
SMILES,Pol kappa inh,POLI inh,APEX1 inh,L3MBTL1 block,Pol beta inh,Pol eta inh
CC(C)c1ccc(O)c(NC(=S)NC(=O)c2ccc3c(c2)OCO3)c1,0,0,0,-,0,0
N=c1c(C(=O)NCc2ccco2)cc2c(=O)n3ccccc3nc2n1CCc1ccccc1,0,?,0,0,32µM,?
CCCCc1nn2c(=O)cc(COC(=O)c3cccs3)nc2s1,0,0,-,-,?,0
CC(C)C1Nc2ccc(C(=O)NCc3ccco3)cc2NC1=O (configuration not stated),0,0,0,-,0,0
Cc1ccc(Nc2nnc(SC/C(O)=C(\C#N)c3nc4ccccc4[nH]3)s2)c(C)c1,0,?,0,0,0,32µM
O=C(CSc1nnc(CNC(=O)c2c(F)cccc2Cl)o1)NCc1ccc(F)cc1,0,0,0,-,0,0
Cc1c(Cl)cccc1NC(=O)Cn1nnc(C(=O)NCc2cccs2)c1N,0,89.1µM,0,0,?,79.4µM
COc1ccc(CCNC(=O)c2cc3c(=O)n4ccccc4nc3n(Cc3ccco3)c2=N)cc1OC,0,0,0,-,0,?
Cc1ccc(NC(=O)c2ccccc2O)cc1,0,0,0,0,0,0
O=C(c1ccccc1)c1ccc(-n2ccnc2)c([N+](=O)[O-])c1,0,0,0,-,0,0
NS(=O)(=O)c1cccc2c1c([N+](=O)[O-])cc1[nH]c(=O)c(=O)[nH]c12,21.2µM,-,1.58µM,-,-,-
CN(C)S(=O)(=O)c1cccc(NC(=O)c2cc3c(=O)n4ccccc4nc3s2)c1,0,0,0,0,0,0
O=C(O)CCc1ccc(-c2cccs2)n1CCc1ccccc1,0,0,0,0,0,0
O=C(NCCc1ccccc1)c1cc2ncc(Br)cn2n1,0,?,0,-,40µM,?
Cc1cc(NC(=O)COc2cccc3cccnc23)no1,-,-,0,?,31.6µM,-
